# Measurements: article PMC5540273 (PLoS ONE, 2017)
# Where “and” joins values, the source holds several entries; their conditions need not be identical. Identical values can stand only once. Like-named read-outs stand apart in the source and are kept apart here.
# Experiments:
# [1] = tested on: LTK; conditions: concentration: 1 μM, replicates: in singlicate, n = 1
# [2] = tested on: LYN; conditions: concentration: 1 μM, replicates: in singlicate; n = 1
# [3] = tested on: T1, LZK; conditions: concentration: 1 μM, replicates: in singlicate, n = 1
# T1 construct: gene MAP3K13
# [4] = tested on: MAK; conditions: concentration: 1 μM, replicates: in singlicate; n = 1
# [5] = tested on: MAP3K15; conditions: concentration: 1 μM, replicates: in singlicate, n = 1
# [6] = tested on: MAP3K1; conditions: concentration: 1 μM, replicates: in singlicate, n = 1
# [7] = tested on: MAP3K2; conditions: concentration: 1 μM, replicates: in singlicate, n = 1
# [8] = tested on: MAP3K3; conditions: concentration: 1 μM, replicates: in singlicate, n = 1
# [9] = tested on: MAP3K4; conditions: concentration: 1 μM, replicates: in singlicate, n = 1
# [10] = tested on: MAP4K2; conditions: concentration: 1 μM, replicates: in singlicate, n = 1
# [11] = tested on: MAP4K3; conditions: concentration: 1 μM, replicates: in singlicate, n = 1
# [12] = tested on: MAP4K4; conditions: concentration: 1 μM, replicates: in singlicate, n = 1
# [13] = tested on: MAP4K5; conditions: concentration: 1 μM, replicates: in singlicate, n = 1
# [14] = tested on: MAPKAPK2; conditions: concentration: 1 μM, replicates: in singlicate; n = 1
# [15] = tested on: MAPKAPK5; conditions: concentration: 1 μM, replicates: in singlicate; n = 1
# [16] = tested on: MARK1; conditions: concentration: 1 μM, replicates: in singlicate, n = 1
# [17] = tested on: MARK2; conditions: concentration: 1 μM, replicates: in singlicate, n = 1
# [18] = tested on: MARK3; conditions: concentration: 1 μM, replicates: in singlicate, n = 1
# [19] = tested on: MARK4; conditions: concentration: 1 μM, replicates: in singlicate, n = 1
# [20] = tested on: MAST1; conditions: concentration: 1 μM, replicates: in singlicate; n = 1
# 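Note: KINOMEscan kinase panel screen.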
compound,measurement,setting,value
Cn1ccc2ncnc(Oc3ccc(NC(=O)Nc4ccncc4)c(Cl)c3)c21,%Inh,[1],0%
same,%Inh,[2],0%
same,%Inh,[3],0%
same,%Inh,[4],10%
same,%Inh,[5],0%
same,%Inh,[6],0%
same,%Inh,[7],0%
same,%Inh,[8],0%
same,%Inh,[9],0%
same,%Inh,[10],0%
same,%Inh,[11],0%
same,%Inh,[12],0%
same,%Inh,[13],0%
same,%Inh,[14],0%
same,%Inh,[15],0%
same,%Inh,[16],0%
same,%Inh,[17],11%
same,%Inh,[18],2%
same,%Inh,[19],0%
same,%Inh,[20],2%
CC(C)Oc1ccc2c(-c3ccnc(Nc4ccc(N5CCN(C)CC5)cc4)n3)cnn2n1 [GW696155],%Inh,[1],0%
same,%Inh,[2],34%
same,%Inh,[3],10%
same,%Inh,[4],0%
same,%Inh,[5],11%
same,%Inh,[6],39%
same,%Inh,[7],83%
same,%Inh,[8],67%
same,%Inh,[9],74%
same,%Inh,[10],28%
same,%Inh,[11],52%
same,%Inh,[12],1%
same,%Inh,[13],0%
same,%Inh,[14],0%
same,%Inh,[15],0%
same,%Inh,[16],50%
same,%Inh,[17],72%
same,%Inh,[18],77%
same,%Inh,[19],59%
same,%Inh,[20],8%
Cc1ccc(C(=O)NCC(N)=O)cc1-n1c(C)cc(OCc2ccc(F)cc2F)c(Br)c1=O,%Inh,[1],27%
same,%Inh,[2],18%
same,%Inh,[3],0%
same,%Inh,[4],11%
same,%Inh,[5],0%
same,%Inh,[6],0%
same,%Inh,[7],0%
same,%Inh,[8],0%
same,%Inh,[9],22%
same,%Inh,[10],0%
same,%Inh,[11],12%
same,%Inh,[12],4%
same,%Inh,[13],0%
same,%Inh,[14],17%
same,%Inh,[15],0%
same,%Inh,[16],24%
same,%Inh,[17],11%
same,%Inh,[18],10%
same,%Inh,[19],16%
same,%Inh,[20],0%
CCc1nc(-c2cccc(C)c2)c(-c2ccnc(NCc3ccccc3)c2)s1,%Inh,[1],0%
same,%Inh,[2],8%
same,%Inh,[3],0%
same,%Inh,[4],26%
same,%Inh,[5],3%
same,%Inh,[6],0%
same,%Inh,[7],0%
same,%Inh,[8],0%
same,%Inh,[9],0%
same,%Inh,[10],3%
same,%Inh,[11],0%
same,%Inh,[12],12%
same,%Inh,[13],0%
same,%Inh,[14],0%
same,%Inh,[15],0%
same,%Inh,[16],0%
same,%Inh,[17],1%
same,%Inh,[18],0%
same,%Inh,[19],0%
same,%Inh,[20],0%
c1ccc(-c2cc(-c3c[nH]nc3-c3ccccn3)ccn2)cc1 [GW576604],%Inh,[1],19%
same,%Inh,[2],0%
same,%Inh,[3],10%
same,%Inh,[4],0%
same,%Inh,[5],0%
same,%Inh,[6],0%
same,%Inh,[7],0%
same,%Inh,[8],0%
same,%Inh,[9],0%
same,%Inh,[10],0%
same,%Inh,[11],0%
same,%Inh,[12],22%
same,%Inh,[13],0%
same,%Inh,[14],6%
same,%Inh,[15],0%
same,%Inh,[16],0%
same,%Inh,[17],0%
same,%Inh,[18],0%
same,%Inh,[19],0%
same,%Inh,[20],13%
O=C(c1ccc(-c2cc(-c3c[nH]nc3-c3ccccn3)ccn2)cc1)N1CCOCC1 [GW812171],%Inh,[1],4%
same,%Inh,[2],0%
same,%Inh,[3],0%
same,%Inh,[4],0%
same,%Inh,[5],0%
same,%Inh,[6],0%
same,%Inh,[7],22%
same,%Inh,[8],0%
same,%Inh,[9],9%
same,%Inh,[10],0%
same,%Inh,[11],0%
same,%Inh,[12],0%
same,%Inh,[13],0%
same,%Inh,[14],0%
same,%Inh,[15],0%
same,%Inh,[16],5%
same,%Inh,[17],21%
same,%Inh,[18],17%
same,%Inh,[19],11%
same,%Inh,[20],18%
O=C(NOCC1CC1)c1ccc(F)c(F)c1Nc1ccc(I)cc1Cl,%Inh,[1],0%
same,%Inh,[2],0%
same,%Inh,[3],0%
same,%Inh,[4],0%
same,%Inh,[5],0%
same,%Inh,[6],0%
same,%Inh,[7],0%
same,%Inh,[8],0%
same,%Inh,[9],0%
same,%Inh,[10],0%
same,%Inh,[11],0%
same,%Inh,[12],0%
same,%Inh,[13],0%
same,%Inh,[14],0%
same,%Inh,[15],0%
same,%Inh,[16],0%
same,%Inh,[17],6%
same,%Inh,[18],0%
same,%Inh,[19],0%
same,%Inh,[20],0%
Cc1nnc(-c2ccc(C)c(-c3ccc(C(=O)Nc4ccc(NS(C)(=O)=O)cc4)cc3)c2)o1 [GW702865],%Inh,[1],3%
same,%Inh,[2],25%
same,%Inh,[3],21%
same,%Inh,[4],35%
same,%Inh,[5],0%
same,%Inh,[6],0%
same,%Inh,[7],0%
same,%Inh,[8],0%
same,%Inh,[9],19%
same,%Inh,[10],0%
same,%Inh,[11],0%
same,%Inh,[12],0%
same,%Inh,[13],0%
same,%Inh,[14],11%
same,%Inh,[15],0%
same,%Inh,[16],0%
same,%Inh,[17],0%
same,%Inh,[18],0%
same,%Inh,[19],10%
same,%Inh,[20],21%
NCCNS(=O)(=O)c1ccc(-c2ccnc3[nH]ccc23)cc1 [GSK977617],%Inh,[1]; 1 µM,37% and 0%
same,%Inh,[2],0%
same,%Inh,[3]; 1 µM,22% and 3%
same,%Inh,[4],0%
same,%Inh,[5]; 1 µM,4% and 0%
same,%Inh,[6]; 1 µM,8% and 11%
same,%Inh,[7]; 1 µM,83% and 72%
same,%Inh,[8]; 1 µM,63% and 56%
same,%Inh,[9]; 1 µM,0% and 21%
same,%Inh,[10]; 1 µM,47% and 38%
same,%Inh,[11]; 1 µM,20% and 0%
same,%Inh,[12]; 1 µM,43% and 25%
same,%Inh,[13]; 1 µM,8% and 0%
same,%Inh,[14],0%
same,%Inh,[15],0%
same,%Inh,[16]; 1 µM,18% and 0%
same,%Inh,[17]; 1 µM,53% and 40%
same,%Inh,[18]; 1 µM,25% and 4%
same,%Inh,[19]; 1 µM,36% and 12%
same,%Inh,[20],0%
O=C(Nc1n[nH]c2cc(-c3cccc(F)c3)ccc12)C1CC1 [SB-735464],%Inh,[1],0%
same,%Inh,[2],9%
same,%Inh,[3],2%
same,%Inh,[4],3%
same,%Inh,[5],48%
same,%Inh,[6],22%
same,%Inh,[7],5%
same,%Inh,[8],10%
same,%Inh,[9],24%
same,%Inh,[10],6%
same,%Inh,[11],0%
same,%Inh,[12],42%
same,%Inh,[13],6%
same,%Inh,[14],0%
same,%Inh,[15],21%
same,%Inh,[16],9%
same,%Inh,[17],25%
same,%Inh,[18],0%
same,%Inh,[19],5%
same,%Inh,[20],34%
